Test [1] can be described thus: small molecules captured by biotinylated probe aFSTL3 – biochemical, small-molecule microarray, fluorescence 635/667, stem cell growth factor project, primary screen (AID 1064).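 Also: measures binding of the biotinylated anti-FSTL3 antibody to printed compounds.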 The following applies: higher = more signal.
A short description of test [2]: binders from COS7 lysate, DM2A8 probe, primary screen, torsin A project, cell lysate, small-molecule microarray, fluorescence 635/667 (AID 1065). The conditions noted are these: higher = more signal, COS7 lysate expressing mutant human TOR1A.
Test [3] can be described thus: small molecules captured by biotinylated probe aFGF2 – biochemical, small-molecule microarray, fluorescence 635/667, stem cell growth factor project, primary screen (AID 1067).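 Also: measures binding of biotinylated aFGF2 protein to printed compounds on slides; z-score merges feature fluorescence and signal-to-noise across triplicate slides.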 The following applies: higher = more signal.
Test [4] is described as follows: small molecules captured by biotinylated probe aFGF10 – biochemical, small-molecule microarray, fluorescence 635/667, stem cell growth factor project, primary screen (AID 1071).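 Also: score merges 667 nm spot intensity and signal to noise from triplicate slides.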 The conditions noted are these: higher = more signal.
Test [5] addresses Neurogenic locus notch homolog protein 2 (Homo sapiens) (UniProt Q04721). The experiment in a line: small molecules binding Notch2 protein – biochemical, small-molecule microarray, 635 nm fluorescence, stem cell growth factors, primary screen (AID 1073). The conditions noted are these: higher = more signal.
The target in test [6] is Pro-neuregulin-1, membrane-bound isoform (Homo sapiens) (UniProt Q02297). Nature of the test: small molecules binding neuregulin-1 protein – biochemical, small-molecule microarray, fluorescence 635/667, psychiatric disease protein project, primary screen (AID 1075).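 Also: score combines 667 nm spot fluorescence with signal to noise.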 The following applies: NRG1 binding, 635 nm fluorescence, higher = more signal.
Pro-neuregulin-1, membrane-bound isoform (Homo sapiens), sequence (Q02297 whole entry, looked up, the tested form may be a part, canonical isoform): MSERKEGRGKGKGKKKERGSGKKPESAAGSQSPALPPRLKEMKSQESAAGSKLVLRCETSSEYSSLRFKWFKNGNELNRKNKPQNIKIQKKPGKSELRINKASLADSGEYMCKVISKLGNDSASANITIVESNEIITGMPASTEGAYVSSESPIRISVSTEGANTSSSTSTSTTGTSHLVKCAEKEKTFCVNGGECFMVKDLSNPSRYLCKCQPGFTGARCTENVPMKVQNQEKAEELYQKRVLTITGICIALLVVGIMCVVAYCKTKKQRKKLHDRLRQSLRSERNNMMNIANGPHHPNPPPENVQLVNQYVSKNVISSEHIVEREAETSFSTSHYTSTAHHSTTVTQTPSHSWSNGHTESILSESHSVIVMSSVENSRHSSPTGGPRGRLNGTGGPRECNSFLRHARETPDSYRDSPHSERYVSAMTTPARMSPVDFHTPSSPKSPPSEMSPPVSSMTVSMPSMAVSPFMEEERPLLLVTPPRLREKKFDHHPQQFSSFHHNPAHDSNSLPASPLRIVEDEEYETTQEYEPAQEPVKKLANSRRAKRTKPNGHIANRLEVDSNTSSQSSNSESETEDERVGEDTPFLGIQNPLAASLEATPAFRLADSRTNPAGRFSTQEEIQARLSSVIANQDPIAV
Test [7] concerns Neuregulin-1 EGF-like domain. Nature of the test: small molecules binding NRG1 EGF domain – biochemical, small-molecule microarray, 635 nm fluorescence, primary screen (AID 1081).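 Also: binding of the protein to compounds printed on small-molecule microarray slides.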 The conditions noted are these: higher = more signal.
Test [8] is described as follows: FRG1 expression reporter modulators in myotubes – cell-based, C2C12 myotubes, firefly/Renilla luciferase, luminescence, FRG1 inhibition for FSHD, primary screen (AID 1084). The following applies: FRG1 promoter luciferase, higher = more signal, called active from +8 up or from −8 down.
The nature of test [9]: small molecules captured by biotinylated probe aFST – biochemical, small-molecule microarray, fluorescence 635/667, stem cell growth factor project, primary screen (AID 1086).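 Also: score merges 667 nm fluorescence with signal-to-noise of each printed compound spot.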 The following applies: higher = more signal.
Test [10] in a line: binders of probe aHhip on microarray, primary screen, stem cell growth factor project, biochemical, small-molecule microarray, fluorescence 635/667 (AID 1087).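 Also: score merges spot fluorescence at 667nm with spot signal to noise ratio.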 The following applies: higher = more signal.
The subject of test [11] is PRMT1 (protein arginine N-methyltransferase 1). The experiment in a line: small molecules binding arginine methyltransferase PRMT1 – biochemical, small-molecule microarray, 635 nm fluorescence, primary screen (AID 1088).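 Also: binding of Prmt1 protein to compounds spotted on small-molecule microarray slides.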 The conditions noted are these: higher = more signal.
A short description of test [12]: growth effects on S. cerevisiae YJM789 – YJM789 clinical isolate, OD600, 24 h, basal, primary screen (AID 1089).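 Also: growth of clinical yeast isolate S. cerevisiae YJM 789 seeded 1000 cells per well; test concentration not given here.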 The following applies: higher = more signal, called active from +8 up or from −8 down.
Test [13] in a line: S. pombe growth modifiers, basal conditions – strain 972, OD600, 24 h, no modulator, primary screen (AID 1090).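 Also: basal condition with compound alone and no growth modifier present; test concentration not given here.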 The following applies: S. pombe 972 growth, higher = more signal, called active from +8 up or from −8 down.
Test [14] in a line: budding yeast growth modifiers under rapamycin – strain BY4716, OD600, 96 h, primary screen (AID 1091). Also: test concentration not given here. The following applies: S. cerevisiae BY4716 + rapamycin, higher = more signal, called active from +8 up or from −8 down.
The target of test [15] is Torsin-1A-interacting protein 2 (Homo sapiens) (UniProt Q8NFQ8). The experiment in a line: small molecules binding lysate-expressed LULL1 – cell lysate, human LULL1 lysate, 635/667 nm fluorescence, primary screen (AID 1092).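 Also: probe is lysate of COS7 cells overexpressing human LULL1; score merges per-feature 667 nm fluorescence with signal-to-noise.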 The conditions noted are these: small-molecule microarray, hLULL1 lysate binding, 635 nm fluorescence; higher = more signal.
Torsin-1A-interacting protein 2 (Homo sapiens), sequence (Q8NFQ8 whole entry, looked up): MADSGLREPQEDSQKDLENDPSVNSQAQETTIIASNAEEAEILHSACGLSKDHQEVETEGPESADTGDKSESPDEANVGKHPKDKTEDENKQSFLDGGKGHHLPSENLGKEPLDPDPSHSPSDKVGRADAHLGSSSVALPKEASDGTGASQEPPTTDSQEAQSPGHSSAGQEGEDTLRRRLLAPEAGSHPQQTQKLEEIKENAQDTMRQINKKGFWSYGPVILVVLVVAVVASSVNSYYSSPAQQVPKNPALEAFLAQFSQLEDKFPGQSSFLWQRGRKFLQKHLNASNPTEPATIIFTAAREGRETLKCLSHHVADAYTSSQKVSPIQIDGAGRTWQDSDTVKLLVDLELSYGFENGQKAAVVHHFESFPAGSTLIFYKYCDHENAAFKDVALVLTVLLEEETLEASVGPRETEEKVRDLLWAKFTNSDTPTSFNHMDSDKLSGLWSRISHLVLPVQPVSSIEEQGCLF
The nature of test [16]: optical density change of DRC41 E. coli – strain DRC41, OD650, 24 h, E. coli filamentation project, primary screen (AID 1093).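 Also: MC1000 strain lacking acrAB efflux and sulA so SOS filamentation is blocked; test concentration not given here.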 The following applies: E. coli DRC41 growth, higher = more signal, called active from +8 up or from −8 down.
A short description of test [17]: probe aLefty2 binding to arrayed compounds – biochemical, biotinylated probe, 635/667 nm fluorescence, primary screen (AID 1094).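 Also: score merges spot fluorescence near 667 nm with spot signal-to-noise ratio.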 The following applies: small-molecule microarray, higher = more signal.
For test [18], the system named is Noggin (protein binding on small-molecule microarray). Nature of the test: small molecules binding Noggin protein – biochemical, 635/667 nm fluorescence, primary screen (AID 1095).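 Also: score merges 667 nm feature fluorescence with signal to noise over triplicate slides.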 The conditions noted are these: 635 nm fluorescence, higher = more signal.
The target of test [19] is Neurogenic locus notch homolog protein 3 (Homo sapiens) (UniProt Q9UM47). The experiment in a line: small molecules binding NOTCH3 protein – biochemical, 635/667 nm fluorescence, primary screen (AID 1096). The following applies: small-molecule microarray, 635 nm fluorescence, higher = more signal.
A short description of test [20]: probe aEGFR binding to arrayed compounds – biochemical, biotinylated probe, 635/667 nm fluorescence, primary screen (AID 1097).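 Also: probe is a biotinylated anti-EGFR antibody binding compounds printed on slides; score combines fluorescence near 667 nm and signal to noise of each spot.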 The conditions noted are these: small-molecule microarray, higher = more signal.

Active and inactive are the calls of the source.

Neurogenic locus notch homolog protein 2 (Homo sapiens), sequence (Q04721 whole entry, looked up, canonical isoform): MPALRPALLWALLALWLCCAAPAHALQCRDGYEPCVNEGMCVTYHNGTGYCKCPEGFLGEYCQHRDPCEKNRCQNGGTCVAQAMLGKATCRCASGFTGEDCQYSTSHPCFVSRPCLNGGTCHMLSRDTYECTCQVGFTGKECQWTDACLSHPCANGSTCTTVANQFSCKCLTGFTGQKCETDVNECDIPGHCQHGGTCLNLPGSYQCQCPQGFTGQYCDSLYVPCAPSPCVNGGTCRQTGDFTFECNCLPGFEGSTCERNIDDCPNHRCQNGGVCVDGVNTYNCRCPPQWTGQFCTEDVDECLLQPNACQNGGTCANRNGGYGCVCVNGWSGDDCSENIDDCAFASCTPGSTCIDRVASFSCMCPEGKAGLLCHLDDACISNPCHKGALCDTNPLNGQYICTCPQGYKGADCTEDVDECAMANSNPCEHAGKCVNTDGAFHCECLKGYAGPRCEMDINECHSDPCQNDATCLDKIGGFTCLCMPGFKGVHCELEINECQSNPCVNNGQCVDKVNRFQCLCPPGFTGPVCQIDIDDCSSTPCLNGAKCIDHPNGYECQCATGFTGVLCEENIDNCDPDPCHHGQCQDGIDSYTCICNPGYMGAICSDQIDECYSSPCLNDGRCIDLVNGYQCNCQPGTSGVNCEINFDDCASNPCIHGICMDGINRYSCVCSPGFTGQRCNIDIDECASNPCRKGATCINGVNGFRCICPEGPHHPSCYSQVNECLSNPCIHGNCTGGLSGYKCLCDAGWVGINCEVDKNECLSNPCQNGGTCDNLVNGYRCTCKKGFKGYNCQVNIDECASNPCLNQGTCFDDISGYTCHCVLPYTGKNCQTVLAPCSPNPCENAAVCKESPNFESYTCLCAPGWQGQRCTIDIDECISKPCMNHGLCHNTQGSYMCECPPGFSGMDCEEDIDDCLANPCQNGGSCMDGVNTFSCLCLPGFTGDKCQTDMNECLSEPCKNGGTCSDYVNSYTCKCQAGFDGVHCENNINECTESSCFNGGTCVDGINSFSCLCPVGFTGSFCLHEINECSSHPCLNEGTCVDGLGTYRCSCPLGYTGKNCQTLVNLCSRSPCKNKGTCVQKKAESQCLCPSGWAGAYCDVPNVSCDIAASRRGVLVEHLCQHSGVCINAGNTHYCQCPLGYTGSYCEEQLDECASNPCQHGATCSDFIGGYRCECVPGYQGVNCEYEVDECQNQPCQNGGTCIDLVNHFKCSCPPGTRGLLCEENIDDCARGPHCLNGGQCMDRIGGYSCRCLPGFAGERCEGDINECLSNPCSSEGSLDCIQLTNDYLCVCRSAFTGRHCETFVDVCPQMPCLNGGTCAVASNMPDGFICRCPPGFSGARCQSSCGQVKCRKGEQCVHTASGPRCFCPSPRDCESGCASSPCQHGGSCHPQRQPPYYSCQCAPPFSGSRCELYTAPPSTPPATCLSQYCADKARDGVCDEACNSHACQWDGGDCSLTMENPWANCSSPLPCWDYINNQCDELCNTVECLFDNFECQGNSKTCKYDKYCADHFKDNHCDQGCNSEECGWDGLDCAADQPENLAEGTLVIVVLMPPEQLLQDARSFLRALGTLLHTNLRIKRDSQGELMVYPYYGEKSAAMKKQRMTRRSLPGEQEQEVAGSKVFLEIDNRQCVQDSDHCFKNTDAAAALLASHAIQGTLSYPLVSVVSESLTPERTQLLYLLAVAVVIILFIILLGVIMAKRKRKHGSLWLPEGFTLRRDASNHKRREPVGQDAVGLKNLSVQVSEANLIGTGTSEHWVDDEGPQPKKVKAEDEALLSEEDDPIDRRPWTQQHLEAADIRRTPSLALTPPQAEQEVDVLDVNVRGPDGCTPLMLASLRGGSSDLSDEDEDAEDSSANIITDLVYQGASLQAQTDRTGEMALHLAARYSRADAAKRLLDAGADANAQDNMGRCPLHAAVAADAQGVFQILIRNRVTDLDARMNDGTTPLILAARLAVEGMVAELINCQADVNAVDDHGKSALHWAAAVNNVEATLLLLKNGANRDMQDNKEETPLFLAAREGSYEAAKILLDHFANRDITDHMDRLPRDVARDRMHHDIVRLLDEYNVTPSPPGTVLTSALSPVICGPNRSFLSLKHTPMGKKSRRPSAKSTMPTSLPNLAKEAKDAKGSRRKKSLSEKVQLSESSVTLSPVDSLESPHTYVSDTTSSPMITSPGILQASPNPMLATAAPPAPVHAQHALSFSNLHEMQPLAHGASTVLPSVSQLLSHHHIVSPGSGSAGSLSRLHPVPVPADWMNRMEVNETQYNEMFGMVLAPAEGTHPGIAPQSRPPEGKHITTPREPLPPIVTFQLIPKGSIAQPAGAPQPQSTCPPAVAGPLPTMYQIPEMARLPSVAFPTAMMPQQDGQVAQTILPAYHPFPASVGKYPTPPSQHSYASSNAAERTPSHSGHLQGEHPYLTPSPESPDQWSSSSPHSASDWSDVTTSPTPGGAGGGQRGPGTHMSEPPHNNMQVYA

In the case of `O=C(NC1CC1)[C@@H]1c2ccccc2C(=O)N(Cc2ccccc2)[C@H]1c1ccc(CO)cc1`, the composite z-score in test [1] is 0.176; in test [2], -0.301; in test [3] it was -0.0606; in [4], 0.207; in test [5], -0.454; in test [6], 1.4. Also, the composite z-score in test [7] is 1.4; in [9], 0.646; in test [10], -0.493; in test [11], 0.449; in test [15] it was 2.63; in [17] it was -0.479. Moreover, the values for the composite z-score in test [18], in [19] and in [20] were -0.43, -0.0341 and -0.366, respectively. Besides, the z-score was -2.71 (inactive) in test [8]; 0.763 (inactive) in test [12]; 0.109 (inactive) in test [13]; 0.0225 (inactive) in test [14]; 0.958 (inactive) in test [16].
Turning to `C=CC[C@H](OC(=O)Nc1ccc(OC)cc1)c1ccc(O)c2ccccc12`, the composite z-score in test [1] was -0.471; in test [2], 0.38; in test [3], -0.0894; in test [4], 0.517; in test [5], 1.28; in [6] it was 0.473. Further, the composite z-score in test [7] was found to be 0.933; in [9], 0.0069; in test [10] it was 0.176; in test [11], 1.33; in test [15], 2.08; in test [17] it was 0.054. Besides, the composite z-score was 0.578 in [18], 1.06 in test [19] and -0.0509 in test [20]. Also, the z-score was 6.36 (inactive) in [8]; -23.9 (active) in test [12]; -19.5 (active) in test [13]; -1.21 (inactive) in [14]; 0.364 (inactive) in test [16].
Regarding `CCOC(=O)[C@H]1C/C=C/C[C@H](C(=O)OCC)C(=O)O[C@H]2[C@@H](OC)O[C@H](CO)[C@@H](OC(=O)CCc3ccccc3)[C@@H]2OC1=O`, the composite z-score in test [1] was -0.146; in test [2], -0.267; in test [3], 0.461; in test [4] it was -0.485; in [5] it was -1.08; in test [6] it was 0.815. Moreover, the composite z-score in [7] was -0.0615; in test [9], -0.555; in [10] it was -0.169; in [11], 0.182; in test [15], 0.0772; in [17] it was -0.132. Moreover, the composite z-score in test [18] is 0.0226; in test [19], 0.01; in test [20], -0.314. In addition, the z-score was -1.26 (inactive) in [8]; 0.491 (inactive) in test [12]; -1.29 (inactive) in test [13]; 15.2 (active) in test [14]; -0.677 (inactive) in [16].
Take `COc1ccc(C(O)C2C=CC3C(=O)N(c4ccccc4)C(=O)C3N2Nc2ccc(C#N)cc2)c2ccccc12` (stereo not given): the composite z-score came to 0.983 in [1]; 0.707 in test [2]; 0.0785 in test [3]; 0.337 in test [4]; 1.6 in [5]; 1.96 in [6]. For the same molecule, the composite z-score in test [7] was found to be 1.11; in test [9], 1.2; in [10], 0.0515; in [11] it was 1.35; in [15], 3.38; in test [17] it was 0.397. The composite z-score in test [18] was 0.238; in test [19], 1.08; in test [20] it was -0.0424. The z-score in [8] was 0.757 (inactive); in [12], -1.89 (inactive); in test [13] it was 2.35 (inactive); in test [14] it was 0.906 (inactive); in test [16] it was -0.945 (inactive).
As for `C[N+](C)(C)CCCC[C@@H]1NC(=O)[C@@H]2C[C@H](C(=O)O)[C@H](c3ccc(O)cc3)N2C1=O`, the composite z-score is 1.26 in test [1]; -0.752 in test [2]; -0.119 in test [3]; -0.695 in test [4]; -1.77 in test [5]; -0.0673 in test [6]. The composite z-score in test [7] is -0.118; in [9] it was -0.639; in test [10] it was -0.137; in test [11], -0.701; in [15] it was -0.972; in test [17], -0.0943. Also, the results for the composite z-score in test [18], in [19] and in test [20] were -0.342, -0.694 and -0.269, respectively. Also, the z-score was 0.0902 (inactive) in test [8]; 0.151 (inactive) in test [12]; 0.229 (inactive) in test [13]; -1.27 (inactive) in [14]; 0.0772 (inactive) in [16].
As for `CN1C(=O)C2C(C1=O)C1C=C(c3ccc(CO)cc3)C2C(c2cccs2)N1Cc1cccc(OC(F)(F)F)c1` (stereo not given), the composite z-score is -0.16 in [1]; 0.669 in test [2]; -0.109 in test [3]; 0.432 in test [4]; 1.25 in test [5]; 1.87 in test [6]. The composite z-score in test [7] stood at 1.35; in test [9], 0.875; in test [10], 0.0505; in test [11], 1.55; in [15], 2.65; in [17] it was 0.0007. Also, the results for the composite z-score in test [18], in test [19] and in [20] were 1.38, 1.09 and -0.013, respectively. Besides, the z-score is 0.785 (inactive) in test [8]; -1.68 (inactive) in [12]; -2.57 (inactive) in test [13]; 3.35 (inactive) in [14]; 0.907 (inactive) in test [16].
For the molecule `Cc1ccc(S[C@]2(C(=O)NCC(F)(F)F)CC(=O)N(Cc3ccccc3)[C@@H]2c2ccc(CO)cc2)cc1`, the composite z-score is 0.2 in test [1]; 0.179 in [2]; -0.158 in test [3]; -0.453 in test [4]; -0.851 in [5]; 0.248 in [6]. Moreover, the composite z-score in test [7] was 0.463; in [9], -0.543; in test [10], -0.266; in test [11], 0.293; in test [15], 2.06; in [17], -0.137. Also, the composite z-score in test [18] is -0.92; in test [19] it was -0.681; in [20], -0.178. For the same molecule, the z-score in test [8] was -2.41 (inactive); in test [12], 0.249 (inactive); in [13] it was -1.2 (inactive); in test [14] it was -0.711 (inactive); in test [16], -1.68 (inactive).
Turning to `CC=CC(O)C1C=CC2C(=O)N(C)C(=O)C2N1N1CCCCC1` (stereo not given), the composite z-score in test [1] is -0.0771; in [2], 0.326; in [3] it was -0.0231; in [4], 0.862; in [5] it was 1.45; in test [6], 1.85. Also, the composite z-score in [7] was 1.26; in [9], 0.697; in test [10] it was -0.305; in test [11] it was 1.34; in [15], 3.52; in test [17], 0.0974. Besides, the composite z-score in [18] is 0.605; in test [19], 1.09; in [20] it was -0.115. Also, the z-score in [8] is 1.89 (inactive); in test [12], -0.322 (inactive); in test [13], 1.01 (inactive); in test [14] it was -0.207 (inactive); in test [16] it was -1.53 (inactive).
Take `CC1CC/C=C\[C@H]2OC34C=CCN(CCN5CCOCC5)C(=O)[C@H]3N(CCO)C(=O)[C@@H]4C2C(=O)O1` (stereo not given in full): the composite z-score in [1] was 0.507; in test [2] it was -0.342; in test [3] it was 0.013; in test [4] it was -0.105; in [5] it was -0.807; in test [6], -0.917. Also, the composite z-score in [7] is -0.376; in test [9], -0.421; in test [10] it was -0.4; in test [11], -0.623; in test [15], -0.144; in test [17] it was -0.103. Moreover, the composite z-score in test [18] was -0.982; in test [19], -0.43; in test [20], -0.196. In addition, the z-score in [8] is -0.322 (inactive); in test [12] it was -0.962 (inactive); in test [13] it was 0.0701 (inactive); in [14], 0.005 (inactive); in [16] it was 1.25 (inactive).

The values are drawn from PubChem BioAssay.
